Rows were chosen to be rich in hits. Some 2.4% of all compounds tested hit in one or more screens of this group.
D2 ag-1: activates the human D2 dopamine receptor; HEK293 T-REx D2 cells, calcium flux agonist mode; P14416; activation, % at 2 µM; AID 485358; hit rate 0.53% among 340,000;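 active = activation over 3 SD above normal in the single-dose calcium agonist read, cut at about 30% in these data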; note: 0% is about no effect
Target sequence (P14416 whole entry, looked up): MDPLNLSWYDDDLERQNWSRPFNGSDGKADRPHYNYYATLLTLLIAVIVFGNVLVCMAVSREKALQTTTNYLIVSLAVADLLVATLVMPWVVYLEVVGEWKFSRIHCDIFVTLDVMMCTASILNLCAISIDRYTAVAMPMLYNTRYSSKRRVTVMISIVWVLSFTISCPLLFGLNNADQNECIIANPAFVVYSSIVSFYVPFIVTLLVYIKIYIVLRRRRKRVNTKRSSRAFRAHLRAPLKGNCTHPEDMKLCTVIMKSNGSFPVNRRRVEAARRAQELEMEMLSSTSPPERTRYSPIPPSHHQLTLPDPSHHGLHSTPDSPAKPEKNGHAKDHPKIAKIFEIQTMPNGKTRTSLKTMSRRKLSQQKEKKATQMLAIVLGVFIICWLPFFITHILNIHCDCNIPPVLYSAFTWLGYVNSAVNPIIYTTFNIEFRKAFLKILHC
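Tetracycline-induced HEK293 Trex cells with D2 receptor force-coupled to calcium signaling, plated overnight at 30 C and loaded with no-wash calcium dye. Calcium flux read kinetically for 180 s after compound addition; responses flag agonists.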
D2 PAM-1: positively modulates the human D2 dopamine receptor allosterically; potentiation, % at 10 µM; HEK293 T-REx D2, calcium flux, EC20 dopamine potentiation; hit rate 0.34% among 340,000;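 active = potentiation over 3 SD above the plate norm, cut at about 30% in these data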; note: 0% is about no effect
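Tetracycline-induced Hek293 Trex D2 cells, force-coupled to calcium, loaded with no-wash calcium dye. Compound added with 180 s kinetic read for agonism, then EC20 dopamine and a further 180 s read for potentiation.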
D2 ag-2: activates the human D2 dopamine receptor; P14416; activation, % (test concentration not listed); DiscoveRx PathHunter D2 beta-arrestin, luminescence, 90 min; 100% = 57 uM dopamine signal; hit rate 0.084% among 360,000; AID 624465; in the data active = activation above about 40%; inconclusive = between about 15% and that limit
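DiscoveRx PathHunter D2 beta-arrestin cells (2,100/well) attached overnight, then compound-stimulated 90 min at 37 C in HBSS/10 mM HEPES/0.1% Tween-20 buffer; beta-galactosidase complementation read by luminescence after 1 h at ambient temperature. Dopamine 57 uM final (EC100) as control.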
D2 PAM-2: positive allosteric modulators of human D2 dopamine receptor. hit rate 0.23% among 360,000. P14416. potentiation, % (test concentration not listed). DiscoveRx D2 beta-arrestin cells, luminescence, 90 min; 100% = 57 uM dopamine signal; in the data active = potentiation above about 50%; inconclusive = mostly about 30% to 49%
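PathHunter beta-arrestin assay in DiscoveRx D2 cells. Compounds were added with an EC20 of dopamine (50 nM final) for 90 min at 37 deg C. Luminescence was read 1 h after detection reagent, with 57 uM dopamine as the EC100 control.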
D2 antagonist: antagonizes the human D2 dopamine receptor; P14416; HEK293 TREx D2 cells, calcium flux, dopamine EC80; inhibition, % at 10 µM; hit rate 2% among 340,000; in the data active = inhibition above about 30%; inactive = below that, where a call was filed; note: 0% is about no effect
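Overnight-induced (tetracycline, 30 C) HEK293 T-REx cells carrying force-coupled D2 receive a no-wash calcium dye, then compound, then EC80 dopamine at 180 s; signals are read kinetically throughout.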
Active calls of the source: *; u = inconclusive; x = no result shown.

SMILES	D2 ag-1	D2 PAM-1	D2 ag-2	D2 PAM-2	D2 antagonist
O=C(CSc1nnc(-c2ccc(Cl)cc2)n1-c1ccc(Cl)cc1)N/N=C/c1ccco1	-1	-9	11	17	-9
CCOC(=O)C1=C(O)C(=O)N(c2ccc(S(N)(=O)=O)cc2)C1c1ccc(OC)cc1OC (stereo unspecified)	0	42*	-1	2	-12
Cc1cc(C)c(S(=O)(=O)NCCOc2ccccc2)c(C)c1-n1cnnn1	3	41*	-2	-1	-30
CC(=O)Nc1cccc(-c2ccnc3c2CC(C)(C(=O)NCc2cccs2)O3)c1 (stereo unspecified)	x	x	2	-2	x
Cc1cc(C)c(S(=O)(=O)N2CCN(C(=O)C(C)Cn3nc(C)nc3C)CC2)c(C)c1 (stereo unspecified)	1	12	3	-9	35*
O=C1CCCN1c1ncc(S(=O)(=O)c2ccc([N+](=O)[O-])cc2)s1	1	5	u	54*	-12
Cn1cccc1CNC(=O)Nc1ccc(Cl)cc1	0	5	-3	-25	31*
CC(NNC(=S)N1CCCCCC1)c1ccc2ccccc2n1 (stereo unspecified)	x	x	-19	-28	x
CCOC(=O)c1cc(S(=O)(=O)Nc2ccccc2OCC)[nH]n1	x	4	x	x	x
CCN(CCCNC(=O)c1cc2c(=O)[nH]c3ccc(C)cc3c2s1)c1ccc(C)cc1	1	0	x	x	x
COc1ccccc1C(=O)NC1=NC(c2ccc(Br)cc2)CC(=O)N1 (stereo unspecified)	-1	6	x	x	x
Cc1ccc(OCCOCCN2CCCCC2)c([N+](=O)[O-])c1	0	-1	-1	-6	-6
COc1ccc(-c2cn3c(n2)sc2cc(C(=O)NCCc4ccc(OC)cc4OC)ccc23)cc1	-1	9	x	x	x
CCOC(=O)c1c(C)[nH]c(C)c1S(=O)(=O)N(C)CC(=O)N1CCN(c2cccc(C)c2C)CC1	0	3	x	x	x
COc1ccc(CCNC(=O)c2ccc3c(c2)N(Cc2ccc(F)cc2)C(=O)c2ccccc2S3(=O)=O)cc1OC	2	5	x	x	x
COc1ccc(-c2[nH]ncc2CN2CCCC(C(=O)c3ccc(OC)cc3OC)C2)cc1 (stereo unspecified)	0	-15	-4	-15	1
CC(C)OP(=O)(OC(C)C)C(Nc1cccc(C(=O)O)c1)c1ccccc1 (stereo unspecified)	0	-11	0	-2	3
COc1ccc(Nc2nc(Cl)nc(Nc3ccc(OC)cc3OC)n2)c(OC)c1	0	-6	6	-4	51*
COc1ccccc1NC(=S)NNC(=O)c1nn(C)c(C)c1Cl	0	-20	-4	-16	82*
CS(=O)(=O)N1N=C(c2cccs2)CC1c1ccccc1 (stereo unspecified)	0	0	-3	-10	32*
Cc1cccc(NC(=O)CCNS(=O)(=O)c2cccc3nonc23)c1C	0	-6	4	-1	31*
CC(=O)N1CC2(CC(c3ccc(Cl)cc3Cl)=NO2)CN1c1cccc(Cl)c1 (stereo unspecified)	x	x	2	7	x
Cc1ccc(C(=O)NCC(c2ccco2)N2CCCCC2)s1 (stereo unspecified)	0	-14	-1	-30	36*
COc1ccc(N=Cc2c(O)n(-c3cccc(C)n3)c(=O)c3ccccc23)cc1	-1	-3	-2	-2	32*
O=C(NNC(=S)Nc1ccccc1)c1ccncc1	0	31*	-7	-10	-21
SMILES	D2 ag-1	D2 PAM-1	D2 ag-2	D2 PAM-2	D2 antagonist
Cc1cc(C)nc(N/N=C/C2=C(N3CCOCC3)C(=C\c3ccc(Cl)cc3)/CC2)n1	2	6	-8	2	6
COc1ccc(NC(=O)c2cn(-c3ccccc3)nc2-c2cc3ccccc3o2)cc1	0	-10	-3	-1	-2
Cc1cccc(N2CCN(C(=O)COc3ccc4c(C)cc(=O)oc4c3C)CC2)c1C	0	39*	1	-8	-8
COc1ccccc1CNC(=O)C1=C(C)C(=O)OC12CCC(C)CC2 (stereo unspecified)	0	0	-3	-1	47*
O=C(C1COc2ccccc2O1)N1CCN(c2ccc(C(F)(F)F)cn2)CC1 (stereo unspecified)	x	x	2	-8	x
C=CCS/C(N)=N\N=C\c1c(O)ccc2ccccc12	-1	-2	-5	-11	-7
CCC(C(=O)Nc1cc(OC)c(NC(=O)c2ccccc2)cc1OC)c1ccccc1 (stereo unspecified)	-1	16	1	-3	42*
